Hits are enriched below; roughly 6.6% of the tested compounds scored in any of these assays.
Beta cell apopt – inhibitors of cytokine-induced beta cell apoptosis, primary screen, luminescence; protection from apoptosis, % (test concentration not listed); INS-1E cytokine-induced death, ATP luminescence, 48 h; percent of positive-control rescue, neutral wells zero; actives 0.8% (n = 300,000); AID 435005, 2010;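 active = Every replicate reaches about 75%, or at least half do and their mean reaches it too, limit read from the data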;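 note: 0% = cytokine-treated negative control wells and 100% = positive control rescue; higher means more ATP so stronger rescue from cytokine killing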
CSC inhib – cancer stem cell viability inhibitors, primary screen, luminescence. actives 1.1% (n = 300,000). inhibition, % at 7.5 µM. cancer stem cell-like cells viability; in the data active = inhibition above about 75%; tested in HMLE shEcad cells
Gli-Sufu antag – Gli-Sufu pathway antagonists, primary screen, luciferase luminescence, Sufu-KO-LIGHT cells, uHTS. actives 0.74% (n = 340,000). inhibition, % at 5 µM. AID 588413, 2011. Sufu-KO-LIGHT fibroblasts, Gli luciferase reporter luminescence;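 active = inhibition above about 55%, limit read from the data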;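 note: 0% = DMSO-treated cells and 100% = wells with medium but no cells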
MPTP inh – mitochondrial permeability transition pore inhibitors, primary screen, biochemical, isolated mouse mitochondria, absorbance; Ca2+ swelling absorbance, 30 min; actives 1.4% (n = 360,000); AID 602449, 2012; inhibition, % at 10 µM;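 active = inhibition of 50% or more, scaled per plate between neutral and stimulator controls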;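 note: 0% = DMSO wells given calcium and 100% = 1 mM EGTA wells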
Mdm2 MdmX PPI – inhibitors of human Mdm2-MdmX association, primary screen, cell-based, luminescence, split luciferase, SaOS-2, uHTS; AID 485346, 2010; SaOS-2 split-luciferase Mdm2/MdmX complementation; inhibition, % at 8 µM; actives 3% (n = 330,000);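 active = inhibition of at least 50% at 8 µM in the primary screen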
GRIN3A LBD mod – binders of NR3A ligand-binding domain, primary screen, biophysical, differential scanning fluorimetry, uHTS; Tm shift relative to glycine control, % at 25 µM; actives 2.5% (n = 340,000); NR3A LBD differential scanning fluorimetry, Tm shift; 0% = protein alone, 100% = glycine-bound protein; Glutamate receptor ionotropic, NMDA 3A (GRIN3A) ligand-binding domain;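 active = melting temperature shift of at least 10% of the positive control shift, at one fixed dose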
Rh123 counter – fluorescence retest of MPTP screen hits in isolated mitochondria, single concentration; shares compounds with MPTP inh; membrane potential, Rhodamine 123 fluorescence; inhibition, % at 10 µM; actives 78% (n = 5,000); in the data active = inhibition above about 22%;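 note: 0% = DMSO vehicle and 100% = positive control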
MPTP abs DR – mitochondrial permeability transition pore inhibitors, dose response, biochemical, absorbance, uHTS hits. shares compounds with MPTP inh. isolated mitochondria swelling. IC50, µM. actives 58% (n = 780); in the data active = IC50 below about 20 µM
MPTP counter DR – fluorescent counter-screen in isolated mitochondria, dose response, counter-screen for MPTP inhibitor project, biochemical, fluorescence, uHTS hits | actives 49% (n = 780) | shares compounds with MPTP inh | isolated mitochondria counterscreen, fluorescence read-out | IC50, µM; in the data active = IC50 below about 80 µM
An asterisk follows results filed as active; i = inactive; nt = no result shown; + = active, no number.

SMILES	Beta cell apopt	CSC inhib	Gli-Sufu antag	MPTP inh	Mdm2 MdmX PPI	GRIN3A LBD mod	Rh123 counter	others
COc1ccc(S(=O)(=O)N2CCCCCC2)cc1C(=O)OCC(=O)NC1CCS(=O)(=O)C1 (stereo not drawn)	-1	-13	9	-2	8	0	nt
CCN1C(=O)c2cccc3c(Cl)ccc(c23)C1=O	-4	-16	1	-5	11	1	nt
O=C(CCN1C(=O)/C(=C\c2cccc(Br)c2)SC1=S)NCCCN1CCOCC1	-8	nt	0	65*	21	0	18	MPTP abs DR=17*;MPTP counter DR=17*
CC(C(=O)NCc1ccccc1Cl)n1cc([N+](=O)[O-])cn1 (stereo not drawn)	-5	-18	-11	-2	-3	-1	nt
COc1ccc(C2(c3ccc(O)cc3O)CC(c3ccccc3Cl)NC(=S)N2)cc1 (stereo not drawn)	-3	9	3	-3	-27	-6	nt
CC(=O)N(C(C)=O)n1c(/C=C/c2ccc([N+](=O)[O-])cc2)nc2ccccc2c1=O	-9	-15	6	0	4	4	nt
COc1ccc(CNC(=S)Nc2ccc(F)c(Cl)c2)cc1	-8	10	-6	96*	-8	1	97*
CN1/C(=C\C(=O)Nc2ccc(Cl)cc2)C(C)(C)c2ccccc21	-2	61	-9	79*	9	2	70*
CC(C)NC(=O)OCc1c(COC(=O)NC(C)C)c([N+](=O)[O-])n2c1CCC2	nt	nt	nt	-1	nt	nt	nt
Cc1ccc(C(=O)NC2CCCc3c2cnn3-c2ccc(F)cc2F)cn1 (stereo not drawn)	100*	5	nt	52*	14	nt	91*
O=C(NNC(=O)c1cccc(S(=O)(=O)N2CCc3ccccc32)c1)c1ccccc1	nt	nt	48	100*	nt	3	83*
Cc1ccc(S(=O)(=O)Nc2ccccc2/C=N/c2nc3ccccc3n2C)cc1	4	23	2	2	nt	-5	nt
Cn1nc(OC(=O)Nc2cccc(Cl)c2)cc1C(F)(F)F	nt	21	-4	88*	31	15*	87*
O=C(CSc1nc2ccccc2c(=O)n1-c1ccccc1)N1CCC1	-6	-15	1	3	8	-3	nt
O=[N+]([O-])c1cccc(/C=N\N=C2c3ccccc3-c3ccccc32)c1O	-1	-10	15	104*	-7	14*	7
O=C(Nc1cccc(S(=O)(=O)Nc2ccccc2Cl)c1)c1ccc(Cl)nc1	2	15	35	62*	5	-11	56*
COc1ccc(-n2cc(-c3ccccc3)nc2SC)cc1	-2	0	-64	0	-115	2	nt
Cc1cc(C(F)(F)F)c(C#N)c(SCC(=O)Nc2nc3cc(Br)ccc3s2)n1	24	47	0	87*	39	30*	12	MPTP abs DR=16*;MPTP counter DR=3.2*
Cc1cc(S(=O)(=O)N2CCCC2)ccc1OCC(=O)N1CCCCC1	0	-10	-2	-1	-12	0	nt
Oc1c(C=C2N=c3ccccc3=N2)sc(=S)n1-c1ccc(F)cc1	3	-24	12	16	4	9	nt
Cc1cccc2sc(NC(=O)C3CCN(S(=O)(=O)c4cc([N+](=O)[O-])ccc4Cl)CC3)nc12	9	7	29	100*	32	2	75*
Cc1cc2c(OCC(O)CNCc3ccco3)cccc2[nH]1 (stereo not drawn)	-5	-9	6	-1	-23	-1	nt
Nc1nc2ccccc2cc1C(=O)NCc1ccc(-c2ccccc2)cc1	nt	nt	nt	106*	nt	nt	103*
COc1ccc(S(=O)(=O)n2nc(OC(=O)c3c(-c4ccccc4Cl)noc3C)cc2N)cc1	0	14	-4	1	22	-14	nt
CCOc1ccc(NC(=O)CCC(=O)c2ccc(F)cc2)cc1	nt	-6	nt	0	10	-3	nt
SMILES	Beta cell apopt	CSC inhib	Gli-Sufu antag	MPTP inh	Mdm2 MdmX PPI	GRIN3A LBD mod	Rh123 counter	others
COc1ccc2oc(=O)cc(CN3CCN(Cc4ccc(OC)c(OC)c4OC)CC3)c2c1	-5	-3	16	0	3	0	nt
C[C@@H]1CN([C@@H](C)CO)C(=O)CCCn2nncc2CO[C@@H]1CN(C)S(=O)(=O)c1ccc2ccccc2c1	nt	nt	nt	0	nt	nt	nt
Cc1ccc(-n2cc(CNCCc3ncc(C)[nH]3)c(-c3ccc(F)cc3)n2)cc1	-2	9	9	91*	35	-3	-15	MPTP abs DR=4.2*;MPTP counter DR=57*
Cc1cc(NC(=S)Nc2ccccc2)ccc1Br	2	-4	-2	71*	9	-20	79*
c1ccc2[nH]c(Cn3nnc4ccccc43)nc2c1	1	-5	-11	0	10	3	nt
CC(C)C(=O)N1CCN(c2ccc(NC(=O)c3ccc([N+](=O)[O-])o3)cc2Cl)CC1	nt	nt	18	3	nt	-8	nt
COc1ccc(NC(=O)Nc2nc(C(N)CC(C)C)cs2)cc1 (stereo not drawn)	nt	nt	nt	2	nt	nt	nt
Cc1ccccc1OCc1nc2c3c(ncn2n1)-c1ccccc1CC31CCCC1	13	12	10	69*	1	3	1	MPTP abs DR=13*;MPTP counter DR=>80
O=C(Cc1ccc(S(=O)(=O)N2CCCCC2)s1)Nc1cccc2ccccc12	-2	nt	6	+	24	-2	4	MPTP abs DR=>100;MPTP counter DR=>80
Cc1cc(C)c(S(=O)(=O)/N=C2\C=C(NS(=O)(=O)c3ccccc3)C(=O)c3ccccc32)c(C)c1	nt	-7	-4	87*	36	-4	35*
Cc1cc2c(cc1C)-n1nnnc1C(N1CCN(c3ncccc3C#N)CC1)C(=O)N2 (stereo not drawn)	nt	nt	nt	1	nt	nt	nt
CC(C)CCOc1cccc(OCC(=O)Nc2ccncc2)c1	4	20	22	107*	30	-11	101*
COc1ccc(C)cc1NC(=O)C(=O)NCc1ccncc1	-8	-18	2	-4	-3	0	nt
CC(=O)c1ccc(N2CCN(S(=O)(=O)c3ccc4c(c3)CC(C)N4C(=O)C3CC3)CC2)cc1 (stereo not drawn)	nt	12	67*	97*	14	0	108*
COc1ccc(Cl)cc1C(=O)Nc1ccc(CN2CCCCC2)cc1	0	-8	24	57*	27	-2	-4	MPTP abs DR=7.1*;MPTP counter DR=>80
COc1ccc(OCC(=O)N2CCN(c3nnc(-c4ccc(C)cc4)c4ccccc34)CC2)cc1	33	7	3	60*	28	0	15	MPTP abs DR=20*;MPTP counter DR=22*
CCCC1=NN2C(=N)/C(=C\c3cc(C)n(-c4cccc(C)c4)c3C)C(=O)N=C2S1	7	8	5	52*	14	-16	5	MPTP abs DR=i;MPTP counter DR=>80
Cc1ccc(SCC(=O)Nc2cccc(C)c2)cc1	-2	-18	2	-1	27	-1	nt

From PubChem
